This is a sample that favours compounds with a hit; in the whole collection about 10% have one here.
HEK293 tox = Cytotoxic Profiling in HEK 293 Cell Line of Diverse Libraries Using Quantitative High-Throughput Screening; hit rate 6.6% among 94,000; Potency, µM (doses to about 115 µM), inactives show top-dose activity change, negative = cytotoxicity, actives largely listed as inhibitors; HEK 293 viability, ATP luminescence (CellTiter-Glo), 48-72 h; further: on the % scale 0 is the no-effect control and ±100 the full control effect; nearly all actives have a fitted effect of over 60% in size
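Viability of HEK 293 cells, plated at 250 cells/well, was judged by cellular ATP after compound treatment for 48 or 72 hr. Luminescence was imaged 10 min after CellTiter-Glo addition at room temperature.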
FLuc inh-1 = Firefly luciferase inhibition profiling of diverse chemical library using quantitative high-throughput screening. Potency, µM (top dose mostly 115 µM), usual class: inhibitors. Luciferin 4-monooxygenase (Photinus pyralis), P08659. hit rate 2.5% among 76,000. purified P. pyralis luciferase, luminescence, biochemical; further: on the % scale 0 is the no-effect control and ±100 the full control effect; nearly all actives have a fitted effect of over 65% in size
Target sequence (P08659 whole entry, looked up): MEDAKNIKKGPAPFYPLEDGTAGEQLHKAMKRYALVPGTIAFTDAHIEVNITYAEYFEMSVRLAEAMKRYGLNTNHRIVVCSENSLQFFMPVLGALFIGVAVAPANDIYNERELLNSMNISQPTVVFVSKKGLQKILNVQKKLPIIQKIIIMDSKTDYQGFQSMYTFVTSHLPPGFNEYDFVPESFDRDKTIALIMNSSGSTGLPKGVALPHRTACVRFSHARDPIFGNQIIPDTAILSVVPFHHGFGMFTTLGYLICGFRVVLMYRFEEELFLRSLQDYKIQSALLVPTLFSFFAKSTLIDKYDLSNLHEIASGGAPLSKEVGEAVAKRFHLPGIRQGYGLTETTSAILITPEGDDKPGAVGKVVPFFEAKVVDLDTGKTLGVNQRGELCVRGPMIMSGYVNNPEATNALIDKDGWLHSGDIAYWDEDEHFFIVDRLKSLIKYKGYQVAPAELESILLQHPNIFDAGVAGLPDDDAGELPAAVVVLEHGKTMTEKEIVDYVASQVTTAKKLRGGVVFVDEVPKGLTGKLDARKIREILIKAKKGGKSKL
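Inhibitors were tested against purified firefly luciferase in a biochemical, low-substrate format (both substrates at 10uM) and luminescence measured with a CCD imager.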
NIH3T3 tox = Cytotoxic Profiling in NIH 3T3 Cell Line of Diverse Libraries Using Quantitative High-Throughput Screening; Potency, µM (top dose mostly 96.7 µM), for inactives: top-dose activity change, negative = cytotoxicity, actives largely listed as inhibitors; AID 1345082, 2018; NIH 3T3 viability, CellTiter-Glo ATP luminescence, 48-72 h; hit rate 4.3% among 94,000; further: on the % scale 0 is the no-effect control and ±100 the full control effect; nearly all actives have a fitted effect of over 55% in size
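Cells were seeded at 400 per well, treated with pin-transferred compound, and kept 48 or 72 hr at 37 °C before CellTiter-Glo addition and luminescence imaging of cellular ATP.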
NPR1 antag = Natriuretic polypeptide receptor (hNpr1) antagonism - Primary qHTS | Potency, µM (top dose mostly 46.3 µM), inactives show top-dose activity change, negative = inhibition, usual class: inhibitors | HEK293 hNpr1 GloSensor cGMP, ANP-stimulated luminescence | hit rate 1.6% among 76,000; calls by dose curve; further: on the % scale 0 is the no-effect control and ±100 the full control effect; nearly all actives have a fitted effect of over 60% in size
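Compound pre-incubated 30 min at room temperature on GloSensor-loaded HEK293 cells stably carrying hNpr1 and the pGS-40F cGMP biosensor. Stimulation uses hNppA at 0.1 nM final; luminescence is taken at baseline and 20 min post-agonist.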
GPT2 inh = Primary qHTS assay for inhibitors of Glutamate pyruvate transaminase 2 (GPT2); Recombinant GPT2, coupled pyruvate oxidase/HRP Amplex Red fluorescence; Potency, µM (titrated, usually from 57.7 µM), inactives show top-dose activity change, negative = inhibition, actives largely listed as inhibitors; hit rate 0.25% among 100,000; AID 1671188, 2021; further: on the % scale 0 is the no-effect control and ±100 the full control effect; nearly all actives have a fitted effect of over 60% in size
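GPT2 10ng/uL, a-KG 250uM, L-Ala 2mM, HEPES pH7.5 + 0.0001% Tween; 30 min RT. Then Amplex mix (PO/HRP/ThPP), 30 min RT dark, fluorescence. AOA 50uM used as positive control.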
FLuc SDR no ATP = Firefly luciferase (FLuc-C-HiBiT) SDR gain of signal screen - without ATP; shares compounds with FLuc inh-1; Purified FLuc-C-HiBiT, Nano-Glo HiBiT luminescence, no ATP; Potency, µM (highest dose often 32.7 µM), without a hit: at the highest dose activation (signal gain), most hits filed as activators; hit rate 7.8% among 1,300; further: nearly all actives have a fitted effect of over 55% in size
FLuc SDR ATP = Firefly luciferase (FLuc-C-HiBiT) SDR gain of signal screen - plus ATP. purified FLuc-C-HiBiT + ATP, HiBiT complementation luminescence. shares compounds with FLuc inh-1. Potency, µM (series often up to 32.7 µM), for inactives: top-dose activation (gain of signal), actives largely listed as activators. hit rate 8.7% among 1,300;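 further: signal reports ligand binding via conformational change of the enzyme rather than luciferase catalysis; % of control where 0% means no effect; nearly all actives have a fitted effect of over 55% in size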
FLuc inh-2 = Firefly luciferase (FLuc-C-HiBiT) enzymatic inhibition screen - Functional assay. shares compounds with FLuc inh-1. hit rate 42% among 1,300. purified FLuc-C-HiBiT enzyme, luciferin luminescence. Potency, µM (titrated, usually from 32.7 µM), for inactives: top-dose activity change, negative = inhibition, usual class: inhibitors. AID 1963320, 2024; further: on the % scale 0 is the no-effect control and ±100 the full control effect; nearly all actives have a fitted effect of over 70% in size
Numbers without * were called inactive; i = inactive; u = inconclusive; x = no result shown; [ ] = another dose, or the depositor's remark. Unless noted, the call rests on the fitted dose curve; in most records, active means well fitted curve in the direction sought with a large enough effect; inconclusive means small, poorly fitted or top-dose-only effect, or another doubt; inactive means no such curve, though single readings can be large; an effect the other way counts as inactive or inconclusive. Potency means the concentration at half of the fitted maximal effect.

SMILES	HEK293 tox	FLuc inh-1	NIH3T3 tox	NPR1 antag	GPT2 inh	FLuc SDR no ATP	FLuc SDR ATP	FLuc inh-2
CC(C)CCN1C[C@@H]2C(=O)N(CCCN3CCCC3=O)C(=O)[C@@H]2C1	-4%	i	-12%	3%	i	x	x	x
Cc1cc(-c2nc3ccccc3s2)ccc1NC(=O)c1cc(Cl)ccc1Cl	x	x	x	x	x	17%	8%	-5%
COc1ccc(CN2CCOc3nc(-c4cc5ccccc5o4)ncc3C2=O)cc1	u	3.5µM*	-14%[138 µM]	u	-1%[88.5 µM]	16%[49.3 µM]	16%[49.3 µM]	8.1µM*
Cc1ccccc1CN1CC[C@H](c2nc3ccc(F)cc3[nH]2)C1	35µM*	14µM*	u	u	3%[88.5 µM]	12%[49.3 µM]	10%[49.3 µM]	u
Cc1ccc(NC(=O)Nc2ccc(C)n(CC(=O)NC(C)(C)C)c2=O)cc1	u	4µM*	-18%	0%	0%	u	u	3.9µM*
CCCNC(=O)Cc1csc2nc(C)c(-c3cc(C)n(-c4ccc(Cl)c(Cl)c4)n3)c(=O)n12	-28%	i	u	-5%	i	x	x	x
C#CCn1c(/C=C/c2ccc(Cl)cc2)nc2ccccc21	x	x	x	x	x	3.9µM*	u	0.62µM*
CCOC(=O)N1CCc2c(sc(NCc3cccc(F)c3)c2C(=O)Nc2ccc(OC)cc2OC)C1	x	x	x	x	x	4%	u	2.5µM*
CN1CCCN(S(=O)(=O)c2ccc(Cl)cc2)c2ccccc21	u	i	u	0%	-8%	x	x	x
C[C@@H]1C(=O)O[C@H]2[C@H]1CC[C@@]1(C)Cc3sc(Nc4cccnc4)nc3[C@@H](C)[C@H]21	-5%[172 µM]	0.79µM*	-22%[174 µM]	16µM*	-8%[88.5 µM]	1µM*	u	0.45µM*
Cc1ccc2nc(-c3ccc(NC(=O)CSc4nnc(C)s4)cc3)sc2c1	x	x	x	x	x	16%	15%	0.62µM*
COc1ccc(CC(=O)N2CCC(n3c(=O)[nH]c4ccccc43)CC2)cc1	u	i	u	-14%	i	x	x	x
Cc1ccc(/C=C/c2nc3ccccc3[nH]2)cc1	x	x	x	x	x	0.39µM*	0.56µM*	0.044µM*
Cc1ccc(C(=O)NC2CC2)cc1-c1ccc2[nH]ncc2c1	x	x	x	x	x	17%	12%	-16%
CCOc1ccc(-c2cc3c(=O)n(CCNC(=O)c4cccc(C#N)c4)ccn3n2)cc1	2%	0.79µM*	3%	-1%	3%	26%	15%	u
CC(C)c1noc([C@H]2C[C@@H]3NCCCCCCNC(=O)[C@@H]3C2)n1	-11%	i	-14%	1%	i	x	x	x
CCOC1CCCN(c2ncnc3c2cnn3-c2ccccc2)C1 (centres undefined)	x	x	x	x	x	21%	u	u
CC(C)NC(=O)N1CCN(c2ccc(Cl)nn2)C(=O)C1	i	x	1%	x	i	x	x	x
COc1ccc(-c2noc([C@@H]3C[C@H](NCc4ccccn4)CN3C)n2)cc1	100µM*	13µM*	u	u	-20%[88.5 µM]	18%[49.3 µM]	15%[49.3 µM]	u
COC(=O)c1ccc2nc(CO[C@H]3CN(Cc4ccccc4C)C[C@H]3F)[nH]c2c1	u	u	u	-1%[70.6 µM]	u	x	x	x
O=S(=O)(c1cccc(C(F)(F)F)c1)n1c(/C=C/c2ccccc2)nc2ccccc21	x	x	x	x	x	1.6µM*	u	0.56µM*
Cc1ncccc1C(=O)N1CCC(Oc2ccc(-c3noc(-c4ccccc4)n3)cc2)C1 (centres undefined)	u	7.1µM*	u	11µM*	i	19%	13%	u
Cc1ccsc1CN1CCCCCCNC(=O)[C@@H]2CCC[C@@H]21	u	i	u	-1%	i	x	x	x
CCc1cnc(N)nc1N1CCC(Oc2ccc(F)cc2)CC1	u	i	u	-15%	-8%	x	x	x
c1c(-c2nc(C3CCOC3)no2)sc2c1CCCC2 (centres undefined)	u	0.63µM*	u	8.9µM*	i	21%	u	5.6µM*
SMILES	HEK293 tox	FLuc inh-1	NIH3T3 tox	NPR1 antag	GPT2 inh	FLuc SDR no ATP	FLuc SDR ATP	FLuc inh-2
O=c1cc(-c2ccc(O)cc2)oc2cc(O)cc(O)c12	x	x	x	x	i	x	x	x
COCCN1CCNc2cc(Nc3cccc(OC)c3)ncc2C1	u	7.1µM*	u	5%[70.6 µM]	4%[88.5 µM]	20%[49.3 µM]	14%[49.3 µM]	u
O=C(c1ccccc1OCC1CCCN(CC2=Cc3ccccc3OC2)C1)N1CCCCC1 (centres undefined)	u	i	u	-17%	2%	x	x	x
O=C(NCc1ccccc1)N1CCC[C@H](n2c(=O)n(CC3CC3)c3cccnc32)C1	-28%	i	-24%	-4%	u	x	x	x
Clc1cccc(Nc2cc3c(cn2)CN(Cc2cccnc2)CCN3)c1	32µM*	1.3µM*	u	u	u	u	u	13µM*
c1ccc(Nc2ncc(-c3cccnc3)c3c2OCC3)cc1	x	x	x	x	i	22%[65.7 µM]	u	u
Nc1nc(N2CCC3(CC2)NC(=O)CC3C(=O)O)c2[nH]cnc2n1 (centres undefined)	i	i	-3%	2%	3%	13%	9%	4%
O=C(Cc1ccc(F)cc1)NC1CCN(Cc2cccc(-c3ccc(F)c(F)c3)c2)CC1	0%	x	-26%	x	-5%	x	x	x
CCN(CC)C(=O)c1ccc(Nc2nc(OCC3CCCCC3)c3[nH]cnc3n2)cc1	x	x	x	x	i	x	x	x
COc1cc2ncnc(-n3nc(-c4ccccn4)nc3N)c2cc1OC	x	x	x	x	-7%[27.3 µM]	x	x	x
COc1ccccc1CNC(=O)C1CCN(C(=O)c2ncn3c2COC(c2ccccc2)C3)CC1 (centres undefined)	-4%	13µM*	i	-3%	-3%	11%	u	6.2µM*

Compound activity: PubChem BioAssay, National Center for Advancing Translational Sciences (NCATS)
